A selection: hits, their analogues and other compounds. The true share with any hit is near 3.4%.
GPR151 activ = activators of human GPR151, primary screen, cell-based, PathHunter beta-arrestin, luminescence | G-protein coupled receptor 151 (Homo sapiens), Q8TDV0 | PathHunter beta-arrestin GPR151 cells | activation, % at 11.2 µM | 650,000 compounds, 1% hits | AID 1508602, 2020; in the data active means activation above about 4.9%
MITF inh = MITF inhibitors, primary screen, biochemical, AlphaScreen, human | Microphthalmia-associated transcription factor (Homo sapiens), O75030 | AlphaScreen MITF homodimerization, bead proximity signal | inhibition, % at 2.6 µM | 650,000 compounds, 0.91% hits | AID 1259374, 2018; in the data active means inhibition above about 50%
FBW7 act = FBW7 E3 ligase activators, primary screen, biochemical, AlphaScreen, human. F-box/WD repeat-containing protein 7 (Homo sapiens), Q969H0. AlphaScreen FBW7–phospho-cyclin E peptide binding, activator screen. normalized activity (activation), % at 26.1 µM. 650,000 compounds, 0.13% hits. AID 1259310, 2017; in the data active means normalized activity above about 1.9%;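 further: purified mutant Fbw7 with reduced substrate affinity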
Target sequence (Q969H0 whole entry, looked up): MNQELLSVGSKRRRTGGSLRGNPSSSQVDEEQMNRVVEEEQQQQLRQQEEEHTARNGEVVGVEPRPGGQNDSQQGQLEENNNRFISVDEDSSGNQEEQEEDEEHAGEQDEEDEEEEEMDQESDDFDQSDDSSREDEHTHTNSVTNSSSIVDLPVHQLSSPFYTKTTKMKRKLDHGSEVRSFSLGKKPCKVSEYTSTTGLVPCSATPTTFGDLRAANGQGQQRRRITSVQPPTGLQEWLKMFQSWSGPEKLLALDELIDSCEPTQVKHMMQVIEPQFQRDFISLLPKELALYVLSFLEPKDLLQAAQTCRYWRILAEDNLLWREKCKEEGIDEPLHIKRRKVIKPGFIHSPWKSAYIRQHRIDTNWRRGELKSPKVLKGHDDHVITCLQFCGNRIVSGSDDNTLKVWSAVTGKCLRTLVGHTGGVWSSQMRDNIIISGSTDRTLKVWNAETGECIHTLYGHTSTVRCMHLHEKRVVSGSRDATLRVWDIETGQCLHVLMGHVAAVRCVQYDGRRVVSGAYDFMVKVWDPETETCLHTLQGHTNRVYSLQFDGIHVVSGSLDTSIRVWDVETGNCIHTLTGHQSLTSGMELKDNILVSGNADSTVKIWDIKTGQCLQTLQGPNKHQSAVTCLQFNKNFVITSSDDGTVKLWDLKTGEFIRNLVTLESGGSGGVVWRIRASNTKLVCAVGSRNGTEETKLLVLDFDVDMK
TEAD-YAP inh = TEAD-YAP interaction inhibition, primary screen, TEAD-YAP interaction inhibitor project, luminescence, HEK-TIYL cells; TEAD-Gal4/YAP UAS-luciferase luminescence; inhibition, % at 9.12 µM; 640,000 compounds, 1.4% hits; in the data active means inhibition above about 32%
A number is an active result; n = inactive.

SMILES	GPR151 activ	MITF inh	FBW7 act	TEAD-YAP inh
COc1ccc(C(=O)Nc2ncc3c(n2)CC(c2ccc(F)cc2)CC3=O)cc1 (centres undefined)	n	n	n	n
CC(C)N(CCNC(=O)c1cccc(Oc2ccccc2)n1)C(C)C	n	n	3.1	n
Cc1cc(/C=C\c2nc(O)c([N+](=O)[O-])c(=O)[nH]2)c(C)n1-c1ccc(C(=O)O)cc1	n	62.8	n	n
O=C1CC(N2CCCCC2)C(=O)N1c1cc(Cl)cc(Cl)c1 (centres undefined)	n	n	n	46.4
COC(=O)c1nn(-c2ccc(-c3ccccc3)cc2)cc1O	n	n	n	81
CC(C)n1cnc2c(NCc3cccnc3)nc(-c3ccc(C(N)=O)cc3)nc21	n	n	n	39
CCOC(=O)C1=C(CC)OC(N)=C(C#N)C1c1ccc(F)c(Br)c1 (centres undefined)	n	n	n	n
CCOc1cc(S(=O)(=O)NCCc2ccccc2)ccc1Br	n	n	n	n
CSC1=NSC2=NC(=O)/C(=C\c3ccc([N+](=O)[O-])o3)C(=N)N12	n	85.4	n	n
COc1ccc(CCNc2nc(SCC(=O)N3CCN(c4ccccc4)CC3)nc3ccccc23)cc1OC	n	n	n	35.5
Cc1cnc(Nc2ccc(N3CCOCC3)cc2)nc1Nc1ccccc1C(N)=O	n	n	n	93
Cc1cccc(N(C)c2nc3ccccc3n3cnnc23)c1	n	n	n	n
COc1ccc(C(=O)c2sc3nc4c(cc3c2N)C(=O)CCC4)cc1	n	n	n	n
CN1/C(=C/C=C/c2cc(-c3ccc(Cl)cc3)cc(-c3ccc(Cl)cc3)[n+]2C)C(C)(C)c2ccccc21	n	59.3	n	94.1
COc1c(C)cccc1C(=O)NC(=S)Nc1cccnc1	n	n	n	n
CNc1c(C)ccc2c1C(=O)c1ccccc1C2=O	n	84	n	n
CCOC(=O)C1=CN(c2ccc(F)cc2)C=C(C(=O)OCC)C1c1ccc(OC)c(Br)c1	n	n	n	n
CCCCOC(=O)c1cc(=O)[nH]c2ccccc12	n	n	n	n
O=C1/C(=C/C=C/c2ccco2)CCC/C1=C\C=C\c1ccco1	n	64	n	n
O=C(N/N=C/c1cccc(O)c1O)c1cc(O)cc(O)c1	n	61	n	n
COC(=O)c1cccc(OCC(O)Cn2c(C)nc3ccccc32)c1 (centres undefined)	n	n	n	39
Cc1cccc(Nc2ccc([N+](=O)[O-])cc2S(N)(=O)=O)c1	n	n	n	36
Cc1nc2cc(NC(=O)c3ccc(S(=O)(=O)N(C)C4CCCCC4)cc3)ccc2s1	n	n	n	37.9
Cc1ccc(-c2noc(C3CCCN(S(=O)(=O)c4ccc5ccccc5c4)C3)n2)o1 (centres undefined)	n	n	n	n
Cc1ccc(OCC(=O)N/N=C/c2cc([N+](=O)[O-])ccc2F)cc1	n	n	n	60
SMILES	GPR151 activ	MITF inh	FBW7 act	TEAD-YAP inh
OC[C@@H]1CCCN1c1ccnc2c(-c3ccc(F)c(Cl)c3)cnn12	n	n	n	82.7
O=[N+]([O-])c1cccc(C(Nc2ccccn2)c2ccc3cccnc3c2O)c1 (centres undefined)	n	n	n	79
COc1cccc(NC(=O)c2ccc(NCc3ccccc3Cl)c([N+](=O)[O-])c2)c1	n	n	n	52
COc1ccc(Br)cc1/C=N/Nc1nnc2c(n1)[nH]c1ccccc12	n	n	2.1	n
CC(C)n1cnc2c(NC3CCN(Cc4ccccc4)CC3)nc(-c3ccc(C(=O)NC4CC4)cc3)nc21	n	n	n	52
O=C(/C=C/c1ccco1)N1CCN(c2ccc(-c3ccccn3)nn2)CC1	n	n	n	n
Cn1cnnc1Sc1ccc([N+](=O)[O-])c2cnccc12	n	n	n	n
O=S1(=O)Nc2c(ccc3cccnc23)-c2ccccc21	n	88	n	60
c1ccc(-c2cnn3c(NCCc4cccnc4)ccnc23)cc1	n	n	n	80.0
N#CSCCCOc1ccc2ccccc2c1	n	n	n	47.4
O=[N+]([O-])c1ccc(O)cc1CN1CCN(C/C=C/c2ccccc2)CC1	n	n	n	n
C=CCNCCCOc1ccc(Br)cc1Cl	n	n	n	n
CCN(CC)c1ccc(/C=C2/C(=O)N(c3ccccc3)N=C2C)cc1	n	68.1	n	n
COc1cc(NC(=O)c2csc(-c3ccc(C(N)=O)cc3)n2)cc(OC)c1OC	n	n	n	36
Oc1ccc(Br)cc1CN1CCC(N2CCCCC2)CC1	n	n	n	n
COc1ccc(OC)c(-n2c(C)cc(/C=C3/C(=N)N4OC(C)=CC4=NC3=O)c2C)c1	n	n	n	48
CCOCCCNC(=O)CN1C(=O)COc2ccc(C)cc21	n	n	n	n
O=C(CNCCc1ccccc1)Nc1ccccc1N1CCCCCC1	n	n	n	n
C=CCOC(=O)c1[nH]c2c(c1C)C(=O)CC(c1cc(OC)ccc1OC)C2 (centres undefined)	n	n	n	42
O=C(O)c1cccc(NC(=S)N/N=C/c2cc([N+](=O)[O-])ccc2O)c1	n	n	n	40.4
COc1ccccc1CCNC(=O)c1ccc2c(c1)CC(c1nc3ccc(-c4ccnc(N)n4)cc3[nH]1)CO2 (centres undefined)	n	n	3.0	n
Cn1c(CNc2ccc(O)cc2)nc2ccccc21	n	n	n	n
O=C(/C=C/c1ccc2c(c1)OCO2)c1cccc([N+](=O)[O-])c1	n	n	n	n
Cc1cccc(N2C(=O)NC(=O)/C(=C/c3ccc(I)o3)C2=O)c1	n	58	n	n
O=C(NCCc1ccccc1)C(=O)N/N=C/c1ccccc1F	n	n	n	n
SMILES	GPR151 activ	MITF inh	FBW7 act	TEAD-YAP inh
CC1(C)CC(N2CCCC2)=CC(=[N+]2CCCC2)C1	n	n	n	52.2
CCOC(=O)CSc1nnc(Cc2ccccc2)n1CC1CCCO1 (centres undefined)	n	n	n	n
CCOC(=O)C1=C(CN(C)c2ccc(F)cc2)NC(=O)NC1c1ccco1 (centres undefined)	n	n	n	n
Cc1ccc(NC(=O)COc2ccc(C(C)(C)C)cc2)cc1[N+](=O)[O-]	n	n	n	n
Cc1ccc(Nc2nc3ccc(C)cc3n3nnnc23)cc1	n	n	n	n
O=CN1CCCN(c2nc3nonc3nc2N2CCCC2)CC1	n	n	n	n
OCC1CCCN1c1nc(NC2CC2)c2ncn(-c3ccsc3)c2n1 (centres undefined)	n	n	n	n
CC(=O)N1N=C(c2ccccc2)OC1(C)CC(=O)Nc1ccccc1 (centres undefined)	n	n	n	n
Cc1ccc(-c2nnn(CC(=O)c3ccc4c(c3)OCCO4)n2)cc1	n	n	n	n
Oc1ccccc1C1=Nc2ccccc2N=C(c2cccc(F)c2)C1	n	n	n	n
Nc1ccc(C(=O)Nc2ccc3nc(-c4ccccc4)[nH]c3c2)cc1	n	n	n	n
c1n[nH]c2c1CN(c1nc3nonc3nc1N1CCCCCC1)CC2	n	n	n	n
CCOc1ccc2nc(NC(=O)C(C)(C)CC)sc2c1	n	n	n	41
CC(C)(C)c1ccc(/C=N/NC(=O)C2COc3ccccc3O2)cc1 (centres undefined)	n	n	n	35
